Screening data (PubChem BioAssay)
Hits are enriched below; roughly 1.6% of the tested compounds scored in any of these assays.
KCNQ2 block: inhibitors of rat KCNQ2 potassium channel. 310,000 tested, 1.1% active. O88943. AID 2156. CHO-K1 KCNQ2, FluxOR thallium flux, 20 min; active compounds read low. B-score at 10 µM;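 active = fluorescence ratio B-score at most minus 3 library SDs, with starting brightness B-score within 2 library SDs, cut at about -5.5 in these data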
KCNQ2 pot: potentiators of rat KCNQ2 potassium channel; O88943; B-score at 10 µM; CHO-K1 KCNQ2, FluxOR thallium flux fluorescence; active compounds read high; 310,000 tested, 0.54% active;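 active = fluorescence ratio B-score at least 3 SD of library B-scores, with initial fluorescence B-score within 3 of them, cut at about 5.3 in these data; same plate scores as AID 2156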;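 note: B-score of peak minus minimum over baseline fluorescence ratio after K+ and Tl+ stimulus; positive B-score means potentiation of KCNQ2 with more thallium influx and brighter signal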
Kir21 confirm: confirmation of mouse Kir2.1 potassium channel inhibitors. Tl flux remaining, % of negative control (active compounds read low), % at 10 µM. 2,300 tested, 41% active. Kir2.1-expressing cells, FluxOR thallium flux fluorescence; active compounds read low. AID 2032. shares compounds with KCNQ2 pot;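 active = Primary-screen hit whose thallium flux fell at least 3 control SD below untreated wells in both duplicates, with normal baseline fluorescence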;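 note: 0% = blank wells without stimulus and 100% = stimulated no-compound controls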
HEK293 ctr: alters thallium flux in parental HEK293 cells, Kir2.1 counter-screen; shares compounds with KCNQ2 pot; FluxOR thallium flux fluorescence; 0% = unstimulated blank wells; FluxOR signal as % of negative control (100 = no effect), % at 10 µM; 2,300 tested, 19% active;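 active = dye signal at least 3 control SD above or below untreated wells in both duplicates, raw fluorescence within 3, either direction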;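 note: percent is based on the flux ratio of peak minus minimum fluorescence over baseline F0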
CHO-K1 Tl ctr: counter-screen for KCNQ2 potentiators: effect in parental CHO-K1 cells; 1,200 tested, 43% active; FluxOR thallium flux fluorescence; zero = vehicle mean+3SD, 100% = vehicle-minus-blank window; AID 2282; shares compounds with KCNQ2 pot; activity increase over 3SD of controls, % at 10 µM;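 active = signal rise of at least 3 SD above the untreated control mean, in both duplicate wells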;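 note: counter screen of KCNQ2 potentiator hits so any rise reflects channel-independent effects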
KCNQ1 pot spec: selectivity of KCNQ2 potentiators: effect on human KCNQ1. AID 2283. shares compounds with KCNQ2 pot. CHO KCNQ1 stable, FluxOR thallium flux fluorescence; beyond 3SD, as % of vehicle-control signal. 1,200 tested, 28% active. activation over 3SD threshold, % at 10 µM;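 active = fluorescence ratio rise of at least 3 SD of vehicle wells above their mean, in both replicate wells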;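 note: 0% = vehicle mean plus 3 SD and 100% = vehicle minus unstimulated blank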
KCNQ2 pot conf: rat KCNQ2 channel potentiator confirmation. shares compounds with KCNQ2 pot. CHO-KCNQ2 cells, FluxOR thallium flux fluorescence. potentiation, less the hit threshold, % at 10 µM. 1,200 tested, 68% active;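 active = fluorescence ratio rising 3 SD or more over the vehicle control mean in both replicates, plus primary screen hit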;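 note: peak minus minimum thallium fluorescence divided by baseline after K/Tl stimulus; 0% = vehicle mean plus 3 SD and 100% = vehicle minus unstimulated blank difference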
Kir2-1 sel: selectivity of KCNQ2 potentiators: effect on mouse Kir2.1. HEK293 Kir2.1, FluxOR thallium flux fluorescence. AID 2345. shares compounds with KCNQ2 pot. activity over 3SD threshold, % at 10 µM. 1,200 tested, 2% active;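 active = fluorescence ratio rise of at least 3 SD above the vehicle-control mean, seen in both replicates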;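 note: 0% = vehicle mean plus 3 SD and 100% = vehicle minus no-stimulus blank window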
KCNQ2 W236L MoA: potentiates the retigabine-insensitive rat KCNQ2 W236L mutant channel | current increase over 3SD of negative controls (%), active compounds read high, % at 25 µM | CHO KCNQ2-W236L, automated patch clamp current | shares compounds with KCNQ2 pot | 940 tested, 10% active;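 active = current increase at least 3 SD of the untreated controls above them in both duplicate recordings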
Target sequence (O88943 whole entry W236L, looked up): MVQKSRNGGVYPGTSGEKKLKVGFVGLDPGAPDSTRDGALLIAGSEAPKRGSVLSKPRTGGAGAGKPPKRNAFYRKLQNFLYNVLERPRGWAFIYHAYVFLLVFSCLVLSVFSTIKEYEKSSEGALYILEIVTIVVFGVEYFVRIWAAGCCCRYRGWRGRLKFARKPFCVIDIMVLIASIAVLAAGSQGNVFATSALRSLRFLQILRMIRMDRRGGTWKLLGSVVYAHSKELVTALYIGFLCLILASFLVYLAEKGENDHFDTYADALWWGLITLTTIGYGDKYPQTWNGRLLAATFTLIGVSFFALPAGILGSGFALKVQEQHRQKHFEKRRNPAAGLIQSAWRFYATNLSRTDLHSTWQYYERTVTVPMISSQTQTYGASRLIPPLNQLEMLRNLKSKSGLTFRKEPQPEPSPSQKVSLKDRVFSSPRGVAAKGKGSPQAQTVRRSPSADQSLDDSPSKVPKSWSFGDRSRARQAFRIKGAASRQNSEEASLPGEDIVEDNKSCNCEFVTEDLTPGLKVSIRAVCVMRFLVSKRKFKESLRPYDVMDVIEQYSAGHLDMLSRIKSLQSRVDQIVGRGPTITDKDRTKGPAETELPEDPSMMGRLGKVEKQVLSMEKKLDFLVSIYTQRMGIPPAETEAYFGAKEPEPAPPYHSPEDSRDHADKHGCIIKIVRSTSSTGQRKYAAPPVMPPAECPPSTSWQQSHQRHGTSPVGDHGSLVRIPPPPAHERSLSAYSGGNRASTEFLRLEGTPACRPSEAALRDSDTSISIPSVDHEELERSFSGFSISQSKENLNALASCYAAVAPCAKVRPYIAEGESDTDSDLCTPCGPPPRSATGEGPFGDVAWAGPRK
* marks the source's active call; other numbers are inactive results; i = inactive; . = not tested or not shown.

SMILES	KCNQ2 block	KCNQ2 pot	Kir21 confirm	HEK293 ctr	others
Cc1cc(C)c(S(=O)(=O)/N=C2\C=C(Nc3ccc(C(=O)O)cc3)C(=O)c3ccccc32)c(C)c1	i	7.9*	i	i	CHO-K1 Tl ctr=9.1*;KCNQ1 pot spec=-7;KCNQ2 pot conf=0;Kir2-1 sel=-4;KCNQ2 W236L MoA=i
CC(C)c1ccc(NC(=O)C(c2ccccc2)N(C)C(=O)c2cnccn2)cc1 (configuration not stated)	i	0.26	.	.
Cc1c(C(=O)N2CCOCC2)cc(C(C)(C)C)n1-c1ccccc1	i	0.42	.	.
Cc1ccc(S(=O)(=O)N2CCC(=O)N(C(COCc3ccc(Cl)c(Cl)c3)Cc3ccccc3)CC2)cc1 (configuration not stated)	i	.	.	.
N#CC1=C(N)N(c2ccccc2)C(c2cccc([N+](=O)[O-])c2)C1(C#N)C#N (configuration not stated)	i	.	59%*	72%*
Cc1nn(-c2cccc(C(F)(F)F)c2)c(Cl)c1/C=N/Nc1cccc(C(=O)O)c1	i	9.9*	i	i	CHO-K1 Tl ctr=-10;KCNQ1 pot spec=30*;KCNQ2 pot conf=98*;Kir2-1 sel=-36;KCNQ2 W236L MoA=17%*
O=C(NCCCO)c1c(O)c2cccc3c2n(c1=O)CCC3	i	.	.	.
CSCc1ccc(C(=O)NC(C)c2ccc(-n3ccnc3)cc2)cc1 (configuration not stated)	i	0.05	.	.
COc1ccc(NC(=O)c2ccc(C)cc2)cc1	i	.	.	.
Cc1noc(C)c1COC(=O)CCN1c2ccccc2Sc2ccccc21	i	.	70%*	i
COc1ccccc1NC(=O)CN(Cc1ccco1)C(=O)c1cccs1	i	.	.	.
Cc1ccc2[nH]c3c(N4CCN(Cc5ccccc5)CC4)ncnc3c2c1	i	.	.	.
COc1ccc(C(=O)c2c(-c3ccsc3)oc3ccc(-c4ccc(OC)cc4)cc23)cc1	i	1.4	.	.
C=CCOc1ccc(/C=C/C(=O)OCC(=O)NCc2ccco2)cc1	i	0.38	.	.
Cn1c(CNC(=O)c2ccccc2F)cc2ccccc21	i	.	.	.
Cc1cc(C)c2nc(N(CCCN(C)C)C(=O)c3ccc4c(c3)OCCO4)sc2c1	-5.8*	-5.8	50%*	i
CN1CCN(S(=O)(=O)c2cccs2)CC1	i	0.11	.	.
CC(C)C1=NN(C(=O)c2cccnc2)C(O)(C(F)(F)F)C1 (configuration not stated)	i	0.87	.	.
COc1ccccc1C(=O)NCCC(=O)NC(C)c1ccc(-n2ccnc2)cc1 (configuration not stated)	i	0.37	.	.
Nc1nc(C2CCCN2S(=O)(=O)c2ccc(Cl)cc2)cs1 (configuration not stated)	i	1.3	62%*	i
C=C(C)CNC(=S)N/N=C1\CCCCc2ccccc21	i	.	.	.
COc1ccc(OC)c(S(=O)(=O)NC2CC(=O)N(c3cccc(F)c3)C2)c1 (configuration not stated)	i	.	.	.
COc1cccc(OC)c1OCCOc1ccccc1OC(C)C	i	.	41%*	i
Nc1c(Cl)cc(-c2csc(N3CCCC3c3nc4cc(Cl)c(N5CCCCC5)cc4n3CCOCCO)n2)cc1Cl (configuration not stated)	i	6.3*	i	i	CHO-K1 Tl ctr=3.5*;KCNQ1 pot spec=-22;KCNQ2 pot conf=-11;Kir2-1 sel=-24;KCNQ2 W236L MoA=i
CCCCCCNC(=O)Nc1ccccc1	i	5.9*	i	i	CHO-K1 Tl ctr=-8;KCNQ1 pot spec=-11;KCNQ2 pot conf=3.7*;Kir2-1 sel=-24;KCNQ2 W236L MoA=i
SMILES	KCNQ2 block	KCNQ2 pot	Kir21 confirm	HEK293 ctr	others
CN(CC(=O)Nc1ccc(Cl)cc1)C(=O)Cc1c(F)cccc1Cl	i	.	.	.
CCC(=O)Nc1ccc(SC#N)cc1C	i	0.11	.	.
Cc1ccc(NC(=O)c2ccccc2OCC(=O)c2ccccc2)cc1	i	.	.	.
O=C(NC1CCN(Cc2ccccc2)CC1)c1ccccc1OCc1ccccc1	i	.	.	.
CCCCCCn1c(=O)[nH]c2c(c1=O)CCC2	i	0.1	.	.
N=c1c2c3c(sc2ncn1Cc1ccco1)CCCCC3	i	0.74	.	.
Cn1c(CC(=O)Nc2ccc(F)cc2)c(Sc2ccccc2)c2ccccc21	i	.	.	.
COc1cc2c(cc1OC)C(c1cc3ccccc3oc1=O)=NC(C)(C)C2	i	1.5	.	.
O=C(NCCCCc1ccccc1)Nc1cccc(F)c1	i	13*	i	i	CHO-K1 Tl ctr=-2;KCNQ1 pot spec=-20;KCNQ2 pot conf=27*;Kir2-1 sel=-40;KCNQ2 W236L MoA=i
Fc1ccc(Cn2cccc2C2=NC(c3ccccc3)CO2)cc1 (configuration not stated)	i	.	.	.
Cn1c(N)c(N2CCCCC2)c(=O)n(CC(=O)Nc2ccc(Cl)c(Cl)c2)c1=O	i	17*	i	i	CHO-K1 Tl ctr=-7;KCNQ1 pot spec=-15;KCNQ2 pot conf=47*;Kir2-1 sel=-35;KCNQ2 W236L MoA=i
CCOC(=O)C(=CNc1nc(-c2ccccc2)c(C(=O)Nc2ccc(-c3ccccc3)cc2)s1)C(=O)OCC	i	1.6	.	.
Cc1cc(Cl)c(S(=O)(=O)N2CCN(c3ccc(F)cc3)CC2)cc1OCC(=O)NC1CCCCC1	i	16*	i	i	CHO-K1 Tl ctr=53*;KCNQ1 pot spec=-11;KCNQ2 pot conf=60*;Kir2-1 sel=-39;KCNQ2 W236L MoA=i
Cc1cc(C)n(C(=O)CN(C)S(=O)(=O)c2ccc([N+](=O)[O-])cc2)n1	i	0.24	.	.
CCCCCNC(=O)c1ccc2c(=O)n(CC3CCCO3)c(=O)[nH]c2c1 (configuration not stated)	i	6.1*	i	i	CHO-K1 Tl ctr=-10;KCNQ1 pot spec=-28;KCNQ2 pot conf=-12;Kir2-1 sel=-41
Cc1cc(C)nc(NC(=O)c2c(-c3ccccc3Cl)noc2C)c1	i	.	.	.
CCC(C(=O)O)n1nc(-c2ccccc2)c2cc(Cl)ccc21 (configuration not stated)	i	0.74	.	.
CC(=O)N1CCN(C(=O)c2ccc(S(=O)(=O)Nc3cccc(C(F)(F)F)c3)cc2)CC1	i	0.66	i	i
CC(NC(=O)CN1CCOCC1)c1ccccc1 (configuration not stated)	i	.	.	.
Cc1cc(OCC(O)CNC(C)c2ccccc2)ccc1C(C)C (configuration not stated)	i	3.9	i	i
COc1ccc(Nc2ncnc3ccc(C)cc23)cc1	i	1.1	52%*	168%*
CCCCCCSc1ccc([C@H]2N[C@@](C)(C(=O)OC)[C@H]3C(=O)N(C)C(=O)[C@@H]23)cc1	i	.	.	.
Cc1ccc(NC(=S)NCCc2c[nH]c3ccccc23)c(C)c1	i	.	76%*	i
CCCOC(=O)CSC1=C(C#N)C(c2ccccc2OCC)C(C#N)C(=O)N1 (configuration not stated)	i	1.9	.	.
c1ccc(CSc2nnc(-c3cccs3)n2Cc2ccco2)cc1	-6*	-6	65%*	i
COc1ccc(CCNC(=O)COc2cccc3c2OC(C)(C)C3)cc1OC	i	.	52%*	i
